# From PubChem BioAssay
# Activity calls are given as the source filed them.
# How the values were obtained:
# [1] = test system: Plasmodium falciparum Sir2 (PF13_0152, Sir2A); experiment: pfSir2 binders on small-molecule microarrays, primary screen, biochemical, small-molecule microarray, 635 nm fluorescence (AID 1098); settings: small-molecule microarray binding, fluorescence 635 nm; higher = more signal;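 further: score merges spot fluorescence intensity with its signal-to-noise ratio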
# [2] = small-molecule microarray binders of probe aDKK1, primary screen, biochemical, biotinylated probe, 635/667 nm fluorescence (AID 1099); settings: higher = more signal;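 further: score merges 667nm spot fluorescence with signal to noise across triplicate slides; reference of the scale not given here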
# [3] = small-molecule microarray binders of probe aCHRDL2, primary screen, biochemical, biotinylated probe, 635/667 nm fluorescence (AID 1100); settings: higher = more signal
# [4] = splicing luciferase reporter signal modulators, primary screen, spliceosome inhibition project, cell-based, HEK293, splice +/- reporter (AID 1101); settings: luminescence, 24 h, higher = more signal, called active from +8 up or from −8 down;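 further: HEK293 cells carrying a splicing-competent luciferase reporter gene; test concentration not given here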
# [5] = molecular target: Fibroblast growth factor 10 (Homo sapiens) (UniProt O15520); experiment: FGF10 binders on small-molecule microarrays, primary screen, biochemical, small-molecule microarray, 635 nm fluorescence (AID 1102); settings: FGF10 binding, fluorescence 635 nm, higher = more signal
# Sequence of Fibroblast growth factor 10 (Homo sapiens) (O15520 whole entry, looked up): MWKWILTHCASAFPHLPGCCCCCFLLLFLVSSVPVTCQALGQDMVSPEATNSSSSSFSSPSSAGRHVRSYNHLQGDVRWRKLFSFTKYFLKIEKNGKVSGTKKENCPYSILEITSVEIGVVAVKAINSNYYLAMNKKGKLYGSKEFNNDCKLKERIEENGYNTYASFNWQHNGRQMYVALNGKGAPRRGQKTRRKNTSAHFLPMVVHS
# [6] = test system: glycogen synthase kinase-3 (GSK3A per assay name; protocol says GSK3B); experiment: GSK3 binders on small-molecule microarrays, primary screen, biochemical, small-molecule microarray, 635 nm fluorescence, GSK3A (AID 1103); settings: small-molecule microarray binding, fluorescence 635 nm; higher = more signal; further: the record names both GSK3A and GSK3B
# [7] = molecular target: Epidermal growth factor receptor (Homo sapiens) (UniProt P00533); experiment: EGFR binders on small-molecule microarrays, primary screen, biochemical, small-molecule microarray, 635 nm fluorescence (AID 1104); settings: EGFR binding, higher = more signal;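 further: score merges 667 nm emission intensity with spot signal to noise over triplicate slides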
# Sequence of Epidermal growth factor receptor (Homo sapiens) (P00533 whole entry, looked up): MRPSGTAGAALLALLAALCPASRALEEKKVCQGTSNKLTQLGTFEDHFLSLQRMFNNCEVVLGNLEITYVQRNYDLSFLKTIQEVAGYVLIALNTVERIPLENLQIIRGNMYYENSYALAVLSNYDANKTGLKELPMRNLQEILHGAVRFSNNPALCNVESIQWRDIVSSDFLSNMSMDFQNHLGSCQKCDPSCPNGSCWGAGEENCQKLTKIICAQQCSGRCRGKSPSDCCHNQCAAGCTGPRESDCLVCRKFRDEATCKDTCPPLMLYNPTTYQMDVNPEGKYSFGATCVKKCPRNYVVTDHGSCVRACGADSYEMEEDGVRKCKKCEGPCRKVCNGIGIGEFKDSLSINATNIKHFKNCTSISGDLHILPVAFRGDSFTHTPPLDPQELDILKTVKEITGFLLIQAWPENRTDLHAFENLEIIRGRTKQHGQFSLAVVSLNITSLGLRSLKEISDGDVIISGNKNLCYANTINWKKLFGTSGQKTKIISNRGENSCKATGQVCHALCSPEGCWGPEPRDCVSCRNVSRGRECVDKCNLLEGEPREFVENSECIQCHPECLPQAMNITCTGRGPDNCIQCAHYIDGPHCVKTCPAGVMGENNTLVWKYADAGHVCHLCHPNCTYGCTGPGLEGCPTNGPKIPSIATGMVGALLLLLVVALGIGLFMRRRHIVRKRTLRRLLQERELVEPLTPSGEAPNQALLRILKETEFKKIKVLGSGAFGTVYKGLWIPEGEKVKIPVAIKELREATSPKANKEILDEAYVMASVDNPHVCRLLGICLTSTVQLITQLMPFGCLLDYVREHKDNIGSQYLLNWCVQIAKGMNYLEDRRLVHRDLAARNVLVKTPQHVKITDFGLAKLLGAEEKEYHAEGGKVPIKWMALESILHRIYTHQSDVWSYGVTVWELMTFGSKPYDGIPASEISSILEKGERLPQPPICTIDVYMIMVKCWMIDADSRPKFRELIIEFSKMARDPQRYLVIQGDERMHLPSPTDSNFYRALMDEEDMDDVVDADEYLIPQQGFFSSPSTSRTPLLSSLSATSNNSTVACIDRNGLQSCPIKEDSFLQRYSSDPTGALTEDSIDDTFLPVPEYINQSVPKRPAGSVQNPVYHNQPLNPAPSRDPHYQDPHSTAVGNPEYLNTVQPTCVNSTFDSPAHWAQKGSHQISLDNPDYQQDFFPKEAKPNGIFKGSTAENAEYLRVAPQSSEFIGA
# [8] = molecular target: Follistatin-related protein 3 (Homo sapiens) (UniProt O95633); experiment: FSTL3 binders on small-molecule microarrays, primary screen, biochemical, small-molecule microarray, 635 nm fluorescence (AID 1105); settings: FSTL3 binding, higher = more signal;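 further: score merges emission near 667 nm and signal to noise per printed spot across three slides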
# Sequence of Follistatin-related protein 3 (Homo sapiens) (O95633 whole entry, looked up): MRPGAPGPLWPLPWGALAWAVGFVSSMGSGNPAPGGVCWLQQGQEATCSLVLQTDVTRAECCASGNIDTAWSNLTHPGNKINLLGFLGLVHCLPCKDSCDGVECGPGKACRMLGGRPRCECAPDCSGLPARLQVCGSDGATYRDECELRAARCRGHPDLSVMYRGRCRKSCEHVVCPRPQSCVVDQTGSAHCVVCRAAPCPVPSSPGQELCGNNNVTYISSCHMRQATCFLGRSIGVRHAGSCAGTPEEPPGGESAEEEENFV
# [9] = molecular target: Dickkopf-related protein 1 (Homo sapiens) (UniProt O94907); experiment: DKK1 binders on small-molecule microarrays, primary screen, biochemical, small-molecule microarray, 635 nm fluorescence scan (AID 1106); settings: DKK1 binding, higher = more signal;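 further: score merges emission near 667 nm with signal to noise over three replicate slides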
# Sequence of Dickkopf-related protein 1 (Homo sapiens) (O94907 whole entry, looked up): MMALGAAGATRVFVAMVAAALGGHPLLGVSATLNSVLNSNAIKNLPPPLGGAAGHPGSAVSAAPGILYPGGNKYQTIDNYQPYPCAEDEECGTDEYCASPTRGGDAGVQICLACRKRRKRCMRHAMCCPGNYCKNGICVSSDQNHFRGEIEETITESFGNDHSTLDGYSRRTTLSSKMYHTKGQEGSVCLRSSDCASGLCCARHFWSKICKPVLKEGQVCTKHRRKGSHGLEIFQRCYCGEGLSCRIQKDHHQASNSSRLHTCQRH
# [10] = test system: Inhibin beta A chain (activin A); experiment: INHBA (activin A) binders on microarrays, primary screen, biochemical, small-molecule microarray, 635 nm fluorescence scan (AID 1107); settings: small-molecule microarray binding, higher = more signal;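 further: mouse activin A protein probed at 4.33 µg/mL on printed slides; score merges bound-protein fluorescence near 667 nm with spot signal-to-noise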
Compound,composite z-score [1],composite z-score [2],composite z-score [3],z-score [4],composite z-score [5],composite z-score [6],composite z-score [7],composite z-score [8],composite z-score [9],composite z-score [10]
COC(=O)[C@@]1(Cc2ccccc2)[C@H]2c3cc(C(=O)N4CCCC4)n(Cc4ccc(C)o4)c3C[C@H]2CN1C(=O)c1ccccc1,1.21,0.526,1.13,-2.62 (inactive),-0.143,0.0411,0.36,0.276,-0.578,1.23
COCCOC(=O)N1C(=O)[C@@]2(c3cc(C#CC4=CCCCC4)ccc31)[C@H](C(=O)N1CCc3cc(OC)c(OC)cc3C1)[C@H]1C(=O)O[C@H](c3ccccc3)[C@H](c3ccccc3)N1[C@@H]2c1ccccc1OCCO,0.763,-0.0567,0.185,-0.176 (inactive),0.964,1.2,0.501,1,0.406,0.59
Cc1ccc(S[C@]2(C(=O)NC3CC3)CC(=O)N(C3CCCCC3)[C@@H]2c2ccc(CO)cc2I)cc1,1.19,0.198,0.259,-0.575 (inactive),0.796,0.52,0.396,1.18,0.0553,0.0315
COC(=O)[C@@]1(Cc2ccc(OC)cc2)[C@H]2c3cc(C(=O)N4CCCC4)n(Cc4cc(F)cc5c4OCOC5)c3C[C@H]2CN1C(=O)c1ccccc1,0.782,0.9,0.984,-2.73 (inactive),0.608,0.573,0.0471,0.326,-0.451,0.795
CCOC(=O)C[C@H]1[C@H](OC(=O)c2ccccc2-c2ccccc2)[C@@H](NC(=O)Cc2ccc(OC)cc2)c2cc(OCCCO)ccc2N1C(=O)c1ccccc1,-0.394,-0.236,-0.0402,-0.258 (inactive),0.225,-1.28,0.192,-0.0572,0.232,0.34
Cc1ccc(S[C@]2(C(=O)NC3CC3)CC(=O)N(Cc3ccccc3)[C@@H]2c2ccc(CO)cc2)cc1,0.325,0.224,0.892,-0.61 (inactive),-0.829,-0.414,-0.679,-0.217,0.539,0.194
COc1ccc(CCNC(=O)[C@@H]2c3ccccc3C(=O)N(Cc3ccc(OC(F)(F)F)cc3)[C@H]2c2ccc(CO)cc2)cc1,1.7,0.0658,0.396,0.0514 (inactive),0.719,0.965,-0.227,0.251,-0.204,0.258
C=C(COC)C(=O)CC[C@@H](OC(=O)c1cccnc1)c1ccc(CO)o1,0.691,-0.2,-0.237,1.86 (inactive),0.0396,0.457,0.182,0.916,0.611,1.58
CC(C)N1C(=O)[C@@]2(c3ccc([N+](=O)[O-])cc3)CC(=O)N(CC34CC5CC(CC(C5)C3)C4)[C@@H]2c2ccc(CO)cc21,-0.732,-0.0981,0.226,0.477 (inactive),-0.51,-0.829,-1.81,-0.603,-0.734,0.0207
CN(C)CCCCCCNC(=O)[C@H]1C[C@H]2C(=O)N[C@@H](CCCCN)C(=O)N2[C@H]1c1ccc(O)cc1,2.14,2.83,1.71,0.509 (inactive),1.29,1.48,1.6,1.65,2.15,1.45
COc1cc2c(cc1O)C(C)N(Cc1cccc(OC(F)(F)F)c1)CC2 (stereo not given),1.7,0.0376,0.23,-0.0689 (inactive),1.24,0.219,-0.425,0.514,0.188,0.902
C=C(COC)/C(=C/C[C@H](OC(=O)c1ccncc1)c1cccc(OCCO)c1)c1cc(C(=O)OC)ccc1OC,0.901,-0.0771,0.195,-0.147 (inactive),0.837,-0.208,-0.353,0.0001,-0.0833,0.533
Cc1ccccc1C(O)C1C=CC2C(=O)N(C)C(=O)C2N1Nc1ccccc1 (stereo not given),1.06,0.973,1.07,0.0737 (inactive),0.2,0.63,-0.0369,0.304,0.0139,1.16
CCOC(=O)C[C@H]1[C@H](OC(=O)Cc2ccc3c(c2)OCO3)[C@@H](NC(=O)C2CCCCC2)c2cc(OCCCO)ccc2N1C(=O)Cc1ccc(OC)cc1,0.17,-0.244,-0.214,-1.6 (inactive),0.919,0.646,0.252,0.297,0.316,0.561
CC(C)C[C@@H]1NC(=O)[C@@H]2C[C@H](C(=O)NCCCCCC[N+](C)(C)C)[C@H](c3ccc(O)cc3)N2C1=O,1.38,0.026,0.0989,0.00513 (inactive),0.623,1.21,0.29,0.706,0.977,0.987
CCCN1C(=O)[C@]2(COC(c3ccc(OCCCO)cc3)=N2)Cc2ccccc21,1.08,1.09,1.1,0.409 (inactive),0.736,1,-0.542,0.378,0.0779,0.854
COC(=O)C(CC#Cc1ccc2c(c1)[C@]1(C(=O)N2)[C@H](C(=O)NC[C@H](O)c2ccccc2)[C@H]2C(=O)O[C@H](c3ccccc3)[C@H](c3ccccc3)N2[C@@H]1c1ccc(OCCO)cc1)C(=O)OC,1.71,1.61,0.0724,0.0839 (inactive),1.3,1.3,0.767,1.46,1.14,1.21
C=CCNC(=O)[C@@H]1[C@H]2C(=O)O[C@H](c3ccccc3)[C@H](c3ccccc3)N2[C@H](c2ccc(OCCO)cc2)[C@@]12C(=O)Nc1ccccc12,1.06,0.454,-0.0808,-0.0935 (inactive),0.772,0.839,0.254,0.774,0.228,0.344
Cc1ccc(S[C@]2(C(=O)NCC(C)C)CC(=O)N(Cc3ccccc3Cl)[C@@H]2c2ccc(CO)cc2)cc1,-0.248,0.254,0.94,0.35 (inactive),-0.756,-1.15,-1,-2.05,-1.77,-0.544
O=C1OCCC=C[C@H]2OC34C=CCN(Cc5ccccc5)C(=O)[C@H]3N(CCCCCCO)C(=O)[C@@H]4C12 (stereo not given in full),1.61,-0.189,0.33,-0.205 (inactive),-1.26,-0.578,-0.83,-0.435,-1.38,-0.597
COc1c(C)cc(-c2cc3c(c(-c4ccc(Oc5ccccc5)cc4)n2)[Si](C(C)C)(C(C)C)OC3)cc1C,-0.486,0.187,0.0857,0.391 (inactive),0.0668,-0.278,0.168,-0.069,0.0431,0.51
COC(=O)c1ccc(OC)c(/C=C\CC(OC(C)=O)c2ccccc2)c1 (stereo not given),-0.22,-0.146,0.0946,-0.582 (inactive),-0.207,0.147,0.643,0.137,0.305,1.89
CC(=CC1CCCCC1)[C@@H](NC(=O)c1ccc(C(F)(F)F)cc1)c1ccc(-c2ccccc2)cc1,-0.0411,0.41,0.848,-0.423 (inactive),-0.394,-0.988,-0.365,0.138,-0.0349,1.03
CCCCC(O)C1C=CC2C(=O)N(C3CCCCC3)C(=O)C2N1Nc1ccc(OC)cc1 (stereo not given),0.637,0.298,0.948,-0.221 (inactive),0.517,1.28,-0.0301,1.12,-0.517,0.943
COc1ccc(C#Cc2ccc3c(c2)[C@]2(C(=O)N3)[C@H](C(=O)NC[C@H](O)c3ccccc3)[C@H]3C(=O)O[C@H](c4ccccc4)[C@H](c4ccccc4)N3[C@@H]2c2ccc(OCCO)cc2)cc1,1.33,0.0324,0.236,-1.46 (inactive),1.25,1.28,0.487,1.26,0.31,0.123
[N-]=[N+]=NCc1ccccc1C[C@@]1(C(=O)NCC(O)CO)N=C(c2ccc(OCCCO)cc2)O[C@@H]1c1ccccc1CN=[N+]=[N-] (stereo not given in full),1.71,-0.0331,0.884,0.135 (inactive),1.33,0.712,-0.747,-0.203,-0.643,0.688
[N-]=[N+]=NCc1ccccc1[C@@H]1OC(c2ccc(OCCCO)cc2)=N[C@]1(Cc1ccccc1N=[N+]=[N-])C(=O)NCc1ccccc1,0.919,0.0108,0.316,-0.856 (inactive),0.691,1.25,0.351,0.667,0.0688,1.28
CC(C)(C)OC(=O)CC[C@]1(C(=O)N2CCCCC2)N=C(c2ccc(OCCCO)cc2)O[C@H]1c1ccccc1N=[N+]=[N-],0.668,0.639,0.869,-1.37 (inactive),0.968,0.736,0.6,0.81,-0.135,1.34
